Results taken from PubChem BioAssay.
Values without a mark were called inactive. How the calls were made is not given here.

Target: Pantothenate synthetase (Mycobacterium tuberculosis (strain ATCC 25618 / H37Rv)) (UniProt P9WIL5)
Test: Coupled enzyme confirmation of inhibitors against recombinant Mtb PanC (AID 375);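 further: 0% = full reaction with vehicle and 100% = no enzyme background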
Details: coupled enzyme assay; at 10 µM, hits give high values

Chain of Pantothenate synthetase (Mycobacterium tuberculosis (strain ATCC 25618 / H37Rv)) (P9WIL5 whole entry, looked up): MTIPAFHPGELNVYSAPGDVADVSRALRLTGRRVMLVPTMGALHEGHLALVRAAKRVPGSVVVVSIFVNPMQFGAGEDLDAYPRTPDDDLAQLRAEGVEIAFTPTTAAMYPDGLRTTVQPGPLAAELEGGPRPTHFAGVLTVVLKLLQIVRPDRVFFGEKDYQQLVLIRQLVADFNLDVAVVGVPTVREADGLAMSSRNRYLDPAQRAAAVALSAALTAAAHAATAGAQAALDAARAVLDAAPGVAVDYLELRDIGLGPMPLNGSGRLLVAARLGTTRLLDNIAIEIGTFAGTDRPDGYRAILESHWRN

Row | SMILES | inhibition
1 | Cn1c(=O)c2c(ncn2CC(O)CNc2ccc(Cl)cc2)n(C)c1=O (stereo not given) | 0%
2 | Cc1ccc(S(=O)(=O)c2nc(-c3ccco3)oc2SCC(=O)NCC2CCCO2)cc1 (stereo not given) | 0%
3 | Cc1ccc(-c2cc(C(F)(F)F)n3nc(C(=O)N4CCCC4)cc3n2)cc1 | 5%
4 | Cc1nc2ccccn2c(=O)c1CCN1CCC(C(=O)c2ccc(F)cc2)CC1 | 0%
5 | COC(=O)c1ccc(CSc2nc(-c3ccc(OC)cc3)nc3c2c(=O)n(C)c(=O)n3C)o1 | 10%
6 | CN(C)S(=O)(=O)c1ccc(Oc2ccc(S(=O)(=O)N(C)C)cc2)cc1 | 4%
7 | COc1cc2c(cc1OC)CN(C(=O)CSc1nc3[nH]ncc3c(=O)n1-c1ccccc1)CC2 | 2%
8 | COc1ccc(OC)c(NS(=O)(=O)Cc2ccccc2)c1 | 0%
9 | Cc1ccccc1-n1c(=O)cc(NCc2ccc3c(c2)OCO3)[nH]c1=O | 2%
10 | Cc1ccc(C(C)C)c(OCCn2c(=O)oc3ccccc32)c1 | 0%
11 | CC(Oc1ccccc1)C(=O)N1CCCc2ccccc21 (stereo not given) | 0%
12 | CS(=O)(=O)N(CC(=O)NC1CC1)c1cccc(F)c1 | 0%
13 | CC(C)(C)SCCNC(=O)COc1ccccc1 | 3%
14 | O=C(O)c1cccc(COCC(F)(F)C(F)F)c1 | 0%
15 | Cc1ccc(-n2ncc3c(=O)[nH]c(SCC(=O)N4CCN(c5ccccc5)CC4)nc32)cc1 | 0%
16 | Cc1ccc(C2C3CN(C(C)C)CC=C3C(C#N)=C(N)C2(C#N)C#N)cc1 (stereo not given) | 0%
17 | O=C(C1CCN(S(=O)(=O)c2cccc3cccnc23)CC1)N1CCN(C2CCCCC2)CC1 | 0%
18 | Cc1cc(C)n2nc(SCC(=O)N(C)Cc3ccccc3)nc2n1 | 3%
19 | COc1cccc(-n2c(C)nc3c(cnn3-c3ccc(Cl)cc3)c2=O)c1 | 4%
20 | CC(C)(C)NC(=O)CN(C(=O)CS(=O)CC(=O)Nc1ccc(F)cc1)c1ccc(Cl)cc1 (stereo not given) | 0%

Row | SMILES | inhibition
21 | Cc1nc(C)c(C(=O)Nc2ccc(C)c(F)c2)o1 | 5%
22 | O=C(Nc1ccc2c(c1)OCCO2)NC1CCCCC1 | 0%
23 | CCOc1ccc(NC2c3ccccc3C(=O)N2Cc2ccco2)cc1 (stereo not given) | 1%
24 | O=C1c2ccccc2C(=O)N1Cc1nc2ccccc2c(=O)n1CCN1CCOCC1 | 1%
25 | O=C(CS(=O)(=O)c1cn(Cc2ccc(Cl)cc2)c2ccccc12)N1CCOCC1 | 0%
26 | Cc1ccc(C(C)C)c(OCCCN2CC(C)OC(C)C2)c1 (stereo not given) | 0%
27 | CCCCOc1cc(C(=O)NCCN(CC)CC)c2ccccc2n1 | 0%
28 | CCCc1ccc(C(C)NC(=O)c2cnccn2)cc1 (stereo not given) | 0%
29 | CCOc1ccc(Cn2nnc(C(=O)Nc3ccc(OC)cc3OC)c2N)cc1 | 0%
30 | CCOC(=O)c1cnn(-c2cc(C)c3cc(C)cc(C)c3n2)c1N | 0%
31 | Cc1ccc(S(=O)(=O)N2CCC(C(=O)N3CCN(Cc4ccccc4)CC3)CC2)cc1 | 0%
32 | COC(=O)c1cc2ccsc2n1CC(=O)Nc1cc(C)cc(C)c1 | 0%
33 | CCCCCCOC(=O)C(C#N)c1nc2ccccc2nc1N1CCCCC1 (stereo not given) | 0%
34 | CCOCCCNC(=O)C(c1ccccc1)N(Cc1ccc2c(c1)OCO2)C(=O)CNC(C)=O (stereo not given) | 1%
35 | COc1ccccc1-c1nc(C#N)c(N2CCN(c3ccccc3)CC2)o1 | 0%
36 | COc1ccc(NC(=O)CCS(=O)(=O)c2ccc(OC)cc2)cc1 | 0%
37 | CC(=O)n1nc(-c2ccco2)nc1SCc1ccccc1 | 0%
38 | C/C(CC(O)(/C=N/O)c1ccccc1)=N\O (stereo not given) | 1%
39 | O=C(NCc1cccs1)c1cc2c(s1)CCCC2 | 0%
40 | CCCCN(CC)CCNC(=O)c1cc2c(C)nc3ccccc3c2o1 | 10%
